Our source for the composite z-score and z-score values is PubChem BioAssay.

Activity calls are given as the source filed them. Unless noted, how the calls were made is not given here.

The subject of test [1] is Wnt5a (protein binding on small-molecule microarray). In words: small molecules binding Wnt5a protein – biophysical, small-molecule microarray, 635/667 nm fluorescence, primary screen (AID 1142).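 Further: fluorescence read at 667 nm with signal to noise per printed feature.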 The conditions noted are these: 635 nm fluorescence, higher = more signal.
Test [2] can be described thus: ATP-based viability of Huh7 replicon cells – cell-based, CellTiter-Glo luminescence, basal, 48 h, cytotoxicity control for HCV replication inhibitor project, primary screen (AID 1143).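 Further: Huh7 hepatoma cells carrying a hepatitis C replication reporter with no stimulus; test concentration not given here.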 As to conditions: higher = more signal, called active from +8 up or from −8 down. On the technique in general: In antiviral work, replicon cells carry a viral genome segment that copies itself.

Test [3] is described as follows: Pseudomonas biofilm growth suppression – PAO1 strain, BacTiter-Glo luminescence, LB-PBS, primary screen (AID 1144). As to conditions: P. aeruginosa PAO1 biofilm, 12 h, higher = more signal.
Test [4] is described as follows: basal CRE-LacZ reporter activity in PC12 – cell-based, unstimulated, primary screen (AID 1145). As to conditions: no forskolin, luminescence, 4.5 h, higher = more signal, called active from +8 up or from −8 down.
Test [5] in a line: forskolin-driven CRE-LacZ activity in PC12 – cell-based, CRE-LacZ reporter, forskolin-stimulated, primary screen (AID 1146).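 Further: PC12 cells with 6xCRE LacZ reporter stimulated by forskolin 10 µM; beta-galactosidase reporter signal reflecting CREB driven transcription.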 As to conditions: luminescence, 4.5 h, higher = more signal, called active from +8 up or from −8 down.
In test [6] the target is Streptavidin (Streptomyces avidinii) (UniProt P22629). In words: compounds binding control protein streptavidin – biophysical, small-molecule microarray, 635/667 nm fluorescence, artefact control for SMM compound annotation, primary screen (AID 1147).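 Further: signal reflects streptavidin binding to arrayed compounds as a control protein.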 As to conditions: higher = more signal.
A short description of test [7]: probe aInhba binding on compound microarray – biochemical, small-molecule microarray, 635/667 nm fluorescence, primary screen (AID 1148).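 Further: score merges 667nm spot fluorescence with signal-to-noise for antibody binding to printed compounds.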 The conditions noted are these: higher = more signal.
Test [8] concerns the target Torsin-1A (Homo sapiens) (UniProt O14656). Kind of test: TOR1A wild-type binding on microarray – cell lysate, small-molecule microarray, lysate, 635/667 nm, primary screen (AID 1149). The conditions noted are these: COS7 hTOR1A-WT lysate, 635 nm fluorescence, higher = more signal.
Test [9] has the same target. In words: torsin A mutant lysate binding on microarrays – cell lysate, small-molecule microarray, COS7 lysate, 635/667 nm fluorescence, primary screen (AID 1150).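 Further: score pools 667 nm emission and signal to noise measuring lysate protein binding.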 The conditions noted are these: COS7 hTOR1A mutant lysate, 635 nm fluorescence, higher = more signal.
The test system of test [10] is Sonic hedgehog protein (Shh). Kind of test: Sonic hedgehog microarray binding compounds – biochemical, small-molecule microarray, 635/667 nm fluorescence, primary screen (AID 1151).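 Further: Shh protein binding to compounds spotted on small-molecule microarray slides; score combines spot fluorescence intensity with signal-to-noise across triplicate slides.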 The conditions noted are these: 635 nm fluorescence, higher = more signal.
Test [11] is described as follows: optical density shifts of acrAB sulA E. coli – strain DRC41, OD650, 48 h, E. coli filamentation inducer project, primary screen (AID 1152).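 Further: E. coli MC1000 strain DRC41 lacking acrAB efflux pump and sulA.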 The conditions noted are these: higher = more signal, called active from +8 up or from −8 down.
The nature of test [12]: probe aLefty1 binding on compound microarray – biochemical, small-molecule microarray, 635/667 nm fluorescence, primary screen (AID 1153).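 Further: score merges spot fluorescence with signal-to-noise ratio from the scanned slide images.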 The conditions noted are these: higher = more signal.
A short description of test [13]: plasmodial surface anion channel blockers, osmotic lysis – cell-based, P. falciparum Indochina, OD700, 1 h, primary screen (AID 1154). As to conditions: P. falciparum Indochina infected RBC osmotic lysis, higher = more signal, called active from +8 up or from −8 down.
Test [14] can be described thus: plasmodial surface anion channel blockers, osmotic lysis – cell-based, P. falciparum Indochina, OD700, 2 h, primary screen (AID 1155).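 Further: lysis reports solute entry through the parasite surface anion channel PSAC.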 As to conditions: P. falciparum Indochina infected erythrocytes, higher = more signal, called active from +8 up or from −8 down.
Test [15] can be described thus: changes in parasitized red cell lysis, either direction – P. falciparum Indochina, OD700, 3 h, PSAC antagonist project, primary screen (AID 1156). The conditions noted are these: P. falciparum-infected erythrocytes, osmotic lysis, higher = more signal, called active from +8 up or from −8 down.
Test [16] in a line: plasmodial surface anion channel blockers, osmotic lysis – cell-based, P. falciparum Indochina, OD700, 18 h, primary screen (AID 1157). The conditions noted are these: P. falciparum Indochina infected erythrocytes, osmotic lysis OD700, 18 h; higher = more signal, called active from +8 up or from −8 down.
Test [17] in a line: S6 kinase pathway phospho-S6 level changes – cell-based, A549, cytoblot, luminescence, serum-stimulated, primary screen (AID 1158).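 Further: serum-stimulated A549 lung adenocarcinoma cells; signal is phosphorylated S6 detected by cytoblot immunostaining with HRP secondary.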 The conditions noted are these: 5 h, higher = more signal.
In test [18] the target is NADPH oxidase 2 (Homo sapiens) (UniProt P04839). In words: compounds shifting NOX2 Amplex Red fluorescence – cell-based, HEK293-NOX2, PMA-stimulated, NOX inhibitor project, primary screen (AID 1159). Further: test concentration not given here. As to conditions: 45 min, higher = more signal, called active from +8 up or from −8 down.
For test [19], the target named is NADPH oxidase 4 (Homo sapiens) (UniProt Q9NPH5). In words: compounds shifting NOX4 Amplex Red fluorescence – cell-based, HEK293-NOX4, tetracycline-induced, NOX inhibitor project, primary screen (AID 1160). As to conditions: HEK293-NOX4, Amplex Red H2O2 fluorescence, 45 min; higher = more signal, called active from +8 up or from −8 down.
Test [20] addresses NADPH oxidase 5 (Homo sapiens) (UniProt Q96PH1). Kind of test: compounds shifting NOX5 Amplex Red fluorescence – cell-based, HEK293-NOX5, NOX inhibitor project, primary screen (AID 1161). As to conditions: HEK293-NOX5, ionomycin, 45 min, higher = more signal.

Sequence of NADPH oxidase 5 (Homo sapiens) (Q96PH1 whole entry, looked up): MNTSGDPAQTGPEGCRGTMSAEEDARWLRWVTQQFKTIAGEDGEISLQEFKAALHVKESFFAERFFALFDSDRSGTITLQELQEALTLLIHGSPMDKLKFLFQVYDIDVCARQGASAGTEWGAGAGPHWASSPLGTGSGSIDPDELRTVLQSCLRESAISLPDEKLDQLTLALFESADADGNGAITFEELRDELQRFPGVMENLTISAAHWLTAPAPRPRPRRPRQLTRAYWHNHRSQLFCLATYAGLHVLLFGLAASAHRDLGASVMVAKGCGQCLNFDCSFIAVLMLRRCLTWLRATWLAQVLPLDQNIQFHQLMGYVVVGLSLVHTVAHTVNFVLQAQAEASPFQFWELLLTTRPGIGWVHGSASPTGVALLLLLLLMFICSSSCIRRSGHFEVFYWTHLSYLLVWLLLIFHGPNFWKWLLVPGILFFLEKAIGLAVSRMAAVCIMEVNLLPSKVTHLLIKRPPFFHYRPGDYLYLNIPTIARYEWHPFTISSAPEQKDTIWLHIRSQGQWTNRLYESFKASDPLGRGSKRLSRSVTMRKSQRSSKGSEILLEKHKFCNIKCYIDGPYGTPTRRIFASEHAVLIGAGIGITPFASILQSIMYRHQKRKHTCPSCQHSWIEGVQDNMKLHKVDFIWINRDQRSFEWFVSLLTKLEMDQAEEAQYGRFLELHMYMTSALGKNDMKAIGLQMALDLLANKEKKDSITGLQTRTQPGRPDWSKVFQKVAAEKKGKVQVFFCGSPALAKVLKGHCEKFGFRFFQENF
Sequence of Streptavidin (Streptomyces avidinii) (P22629 whole entry, looked up): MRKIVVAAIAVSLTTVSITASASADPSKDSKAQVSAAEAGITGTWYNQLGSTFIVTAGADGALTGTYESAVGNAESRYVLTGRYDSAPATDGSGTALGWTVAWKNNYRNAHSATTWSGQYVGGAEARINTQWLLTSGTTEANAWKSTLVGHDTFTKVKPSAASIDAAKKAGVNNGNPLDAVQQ
Sequence of NADPH oxidase 4 (Homo sapiens) (Q9NPH5 whole entry, looked up): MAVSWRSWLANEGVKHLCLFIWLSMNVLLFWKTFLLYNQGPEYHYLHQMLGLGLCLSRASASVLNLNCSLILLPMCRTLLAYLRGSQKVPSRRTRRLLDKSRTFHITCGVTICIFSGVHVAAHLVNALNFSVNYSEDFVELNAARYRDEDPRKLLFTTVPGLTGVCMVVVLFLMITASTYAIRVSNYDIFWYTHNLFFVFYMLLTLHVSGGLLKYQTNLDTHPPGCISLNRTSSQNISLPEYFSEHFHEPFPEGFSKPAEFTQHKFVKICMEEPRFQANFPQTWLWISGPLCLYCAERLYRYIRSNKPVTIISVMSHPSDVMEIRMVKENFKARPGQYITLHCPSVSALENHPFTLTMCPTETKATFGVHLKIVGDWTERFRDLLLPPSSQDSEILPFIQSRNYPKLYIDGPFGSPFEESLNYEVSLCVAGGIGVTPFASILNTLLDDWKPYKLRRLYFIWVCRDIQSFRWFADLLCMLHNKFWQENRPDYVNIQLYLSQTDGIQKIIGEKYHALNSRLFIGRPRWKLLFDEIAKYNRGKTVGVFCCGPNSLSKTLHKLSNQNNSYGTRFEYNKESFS
Sequence of Torsin-1A (Homo sapiens) (O14656 whole entry, looked up): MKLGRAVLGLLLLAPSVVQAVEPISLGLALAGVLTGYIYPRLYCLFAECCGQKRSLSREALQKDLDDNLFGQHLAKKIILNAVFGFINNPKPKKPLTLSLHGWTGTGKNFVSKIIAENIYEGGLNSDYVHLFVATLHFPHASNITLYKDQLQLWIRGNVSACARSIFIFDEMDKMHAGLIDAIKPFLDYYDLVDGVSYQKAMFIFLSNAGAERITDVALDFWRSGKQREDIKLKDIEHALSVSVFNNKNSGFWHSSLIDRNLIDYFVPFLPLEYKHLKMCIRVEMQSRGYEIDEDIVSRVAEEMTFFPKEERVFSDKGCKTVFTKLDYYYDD
Sequence of NADPH oxidase 2 (Homo sapiens) (P04839 whole entry, looked up): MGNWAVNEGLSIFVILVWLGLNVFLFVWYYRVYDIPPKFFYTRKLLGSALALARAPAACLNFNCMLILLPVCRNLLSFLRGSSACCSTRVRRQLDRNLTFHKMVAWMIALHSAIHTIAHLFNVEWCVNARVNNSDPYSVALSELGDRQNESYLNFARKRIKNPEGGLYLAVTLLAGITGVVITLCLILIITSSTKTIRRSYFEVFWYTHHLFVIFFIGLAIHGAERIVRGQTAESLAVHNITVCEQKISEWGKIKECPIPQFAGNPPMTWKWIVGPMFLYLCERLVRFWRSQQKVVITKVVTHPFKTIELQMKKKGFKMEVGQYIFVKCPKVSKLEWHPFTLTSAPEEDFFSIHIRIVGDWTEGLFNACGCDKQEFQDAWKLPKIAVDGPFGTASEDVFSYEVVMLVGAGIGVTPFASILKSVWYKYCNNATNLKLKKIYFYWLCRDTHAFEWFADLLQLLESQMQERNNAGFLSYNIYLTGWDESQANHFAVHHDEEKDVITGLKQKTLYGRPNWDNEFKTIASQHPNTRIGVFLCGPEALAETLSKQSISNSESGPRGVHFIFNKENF

Turning to `CC(=O)OC[C@H]1O[C@H](C#CCC2CCCCC2)C=C[C@@H]1OC(C)=O`, the composite z-score in [1] was 0.293; in [6] it was 0.176; in test [7], -0.0589; in the test with Torsin-1A (Homo sapiens) [8], 0.419; with Torsin-1A (Homo sapiens) [9] it was 0.96; in [10] it was 1.17. The same molecule yielded a composite z-score in test [12] of -0.19. The z-score in [2] is -2.43 (inactive); in test [3], 0.135 (inactive); in [4], 0.105 (inactive); in [5], 0.483 (inactive); in test [11], 0.457 (inactive); in test [13] it was 2.09 (inactive). Further, the z-score in test [14] was 0.138 (inactive); in test [15], 0.0473 (inactive); in test [16], 0.125 (inactive); in test [17] it was -0.274; in [18], 0.217 (inactive); in [19] it was 0.556 (inactive). In addition, the z-score in [20] was determined as 1.74.
Take `CC(C)CON=C1C[C@@H](O)[C@@H](O)[C@@H]2[C@@H]3C(=O)N(c4ccc(F)cc4F)C(=O)[C@@H]3CC[C@@H]12`: the composite z-score in test [1] is -0.0608; in [6] it was 0.744; in test [7], -0.0719; with Torsin-1A (Homo sapiens) [8] it was 1.29; in the test with Torsin-1A (Homo sapiens) [9] it was 0.218; in test [10] it was 0.583. The composite z-score in test [12] was -0.0984. In addition, the z-score in test [2] is -3.38 (inactive); in test [3], -0.419 (inactive); in test [4], 0.151 (inactive); in [5], 0.391 (inactive); in test [11], -0.177 (inactive); in test [13], 1.3 (inactive). Also, the z-score in [14] is -0.913 (inactive); in test [15], -0.116 (inactive); in test [16], -2.29 (inactive); in [17], -0.164; in test [18], -1.11 (inactive); in [19], -1.87 (inactive). The z-score in test [20] is -3.22.
In the case of `CC[C@@H](c1ccccc1)n1c(=O)n2n(c1=O)[C@H]1[C@H](O)[C@@H]3O[C@@H]3C(=NOCc3ccccc3)[C@H]1CC2`, the composite z-score is 0.0576 in [1]; 0.347 in test [6]; -0.0131 in test [7]; 0.106 with Torsin-1A (Homo sapiens) [8]; 0.223 with Torsin-1A (Homo sapiens) [9]; 1.05 in test [10]. In test [12], this molecule registered a composite z-score of 0.0004. Moreover, the z-score was -3.91 (inactive) in test [2]; 0.479 (inactive) in [3]; 0.248 (inactive) in test [4]; 0.706 (inactive) in [5]; -1.08 (inactive) in test [11]; 2.18 (inactive) in test [13]. Further, the z-score in test [14] is 0.0656 (inactive); in [15] it was 1.1 (inactive); in test [16] it was 0.454 (inactive); in [17] it was 0.3; in test [18], 1.55 (inactive); in test [19], -0.989 (inactive). Besides, the z-score in test [20] was 1.21.
Turning to `C=CC[C@@H]1C=C[C@H](ON=C(C)CCN2CCCc3nc(C)c(C)cc32)[C@@H](CO)O1`, the composite z-score in test [1] was determined as 0.621; in test [6], 0.182; in test [7], 0.528; with Torsin-1A (Homo sapiens) [8] it was 2.17; in the test with Torsin-1A (Homo sapiens) [9], 2.07; in [10] it was 1.66. In test [12], this molecule registered a composite z-score of 0.97. In addition, the z-score in test [2] was -0.686 (inactive); in [3], -0.0889 (inactive); in [4], -0.0824 (inactive); in test [5], -0.299 (inactive); in test [11], 0.579 (inactive); in test [13], 3.7 (inactive). The z-score in test [14] was 0.327 (inactive); in [15], 0.206 (inactive); in test [16] it was 0.562 (inactive); in test [17] it was -1.04; in test [18] it was -0.297 (inactive); in test [19] it was -0.0344 (inactive). In addition, the z-score in [20] is -0.473.
